The structures appear in SMILES notation. Calls of active or inactive are those of the source. The call rests on the fitted dose curve.

The nature of the assay: Cell Proliferation Assay Versus the ED40515 IL2 Dependent ATL cell lines (AID 1053195). Particulars: ED40515 IL2-dependent ATL cells. The text has this: Adult T-cell leukemia (ATL) develops in individuals infected with human T-cell lymphotropic virus-1 (HTLV-1). Clinically, ATL is subclassified into four subtypes: smoldering, chronic, lymphomatous, and acute. Two autocrine loops (IL-2/IL-2Ralpha and IL-15/IL-15Ralpha) and one paracrine stimulation loop that involves IL-9 expression by ATL cells and IL-9Ralpha expression on monocytes are required to maintain viability and proliferation in the smoldering and chronic forms of the disease. These assays examined the differential response profiles for the MIPE library of approved and investigational drugs versus an IL2 dependent and independent matched ATL cell line, with the current submission examining the differential response profiles for drugs on an IL2 dependent matched ATL cell line.
Plate log growing ED40515 +IL2 cells: 1000cells/ well in 5uL phenol red free RPMI +5% FBS +1x p/s, Glutamine using 1536 well white griener tissue culture plates and multidrop cassette acoustic dispensing Columns 1 and 3 DMSO Columns 2 and 4, 9.2 uM Bortezomib Incubate 48 hours for celltiter glo 37C with 5%CO2 and 95% humidity with low evaporation lids Dispense 3 uL per well of cell titer glo with multidrop Incubate for 15 minutes at RT Read on VL/2 using Luminesence Wheel (Filter A)
With `CCCCC/C=C\C/C=C\C/C=C\C/C=C\CCCC(=O)NC1CC1`, the Potency is 16.6 µM (active).

On to `Cn1cc(C2=C(c3cn(C4CCN(Cc5ccccn5)CC4)c4ccccc34)C(=O)NC2=O)c2ccccc21`, for which the Potency was 14.8 µM (active).

`CC(C)n1c(C=C[C@H](O)C[C@H](O)CC(=O)O)c(-c2ccc(F)cc2)c2ccccc21`: the Potency is 0.209 µM (active).

Take `CC1=C2C[C@@H]3[C@@H](CC=C4C[C@@H](O)CC[C@@]43C)[C@@H]2CC[C@]12O[C@H]1C[C@H](C)CN[C@H]1[C@H]2C`: the Potency is 16.6 µM (active).

Consider `C[C@]12CCC(=O)C(O)=C1CC[C@@H]1[C@@H]2CC[C@]2(C)C(=O)CC[C@@H]12`, for which the Potency was 0.059 µM (active).

For `Cc1cc(SCc2sc(-c3ccc(C(F)(F)F)c(F)c3)nc2C)ccc1OCC(=O)O`, the Potency was 18.7 µM (active).

In the case of `O=c1c(O)c(-c2ccc(O)c(O)c2)oc2cc(O)cc(O)c12`, the Potency was 16.6 µM (active).

With `C[C@@H]1[C@@H](C(=O)C[C@H]2O[C@@H]3O[C@]4(C)CC[C@@H]5[C@H](C)CC[C@@H]([C@H]2C)[C@@]35OO4)O[C@@H]2O[C@]3(C)CC[C@H]4[C@H](C)CC[C@@H]1[C@@]24OO3`, the Potency was 0.0066 µM (active).

For the compound `O=C(O)C(=O)c1cn(Cc2ccccc2)c2ccc(-c3ccc(OC(F)(F)F)cc3)cc12`, the Potency was 20.9 µM (active).

On to `CNC(=O)N1N=C(c2ccc(N)cc2)c2cc3c(cc2CC1C)OCO3` (stereo not given), for which the Potency was 14.8 µM (active).

In the case of `CC(O)(CS(=O)(=O)c1ccc(F)cc1)C(=O)Nc1ccc(C#N)c(C(F)(F)F)c1` (stereo not given), the Potency is 14.8 µM (active).

For `COC1(CS(=O)c2ccccc2)CCN(CCc2c[nH]c3ccc(F)cc23)CC1` (stereo not given), the Potency was 23.5 µM (active).

Consider `CNC(=O)c1ccc(N2C(=S)N(c3ccc(C#N)c(C(F)(F)F)c3)C(=O)C23CCC3)cc1F`, for which the Potency is 20.9 µM (active).

Take `CN(C)CCN(C)CCc1ccc(Cl)c(Cl)c1`: the Potency is 16.6 µM (active).

Turning to `C[C@@H]1[C@@H](CC(C[C@H]2O[C@@H]3O[C@]4(C)CC[C@@H]5[C@H](C)CC[C@@H]([C@H]2C)[C@@]35OO4)C[S+](=O)([O-])c2ccc(COC(=O)N(C)C)cc2)O[C@@H]2O[C@]3(C)CC[C@H]4[C@H](C)CC[C@@H]1[C@@]24OO3` (stereo not given in full), the Potency was 0.0166 µM (active).

These data come from PubChem BioAssay (NCATS).
